Test systems include HCT-15 colon; HT29 colon; SNB-75 CNS; SNB-19 CNS; U251 CNS; PC-3 prostate; SK-MEL-5 melanoma; UACC-62 melanoma; LOX IMVI melanoma; SK-MEL-28 melanoma; SK-MEL-2 melanoma; EKVX NSCLC; SN12C renal; UO-31 renal; ACHN renal; CAKI-1 renal; A498 renal; CCRF-CEM leukemia; MOLT-4 leukemia; TK-10 renal.
Holding throughout (test): NCI-60 one-dose screen, 48 h (100 = growth as untreated, 0 = no growth, -100 = all killed)
Common to all, as to details: 10 µM unless noted

The structures appear in SMILES notation. About 83,000 compounds went through this panel and 20% of them were active in at least one assay; those are over-represented in the sample as a whole.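 Compound tested at a single concentration for 48 hours in 96-well plates; a percent growth value below 10 was scored as active.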 Values without a mark were called inactive. Activity calls are given as the source filed them.

As to `COc1cc(-c2nc(SC(C)C)nc(Nc3ccccc3C)c2C#N)cc(OC)c1OC`, the growth in the test on HCT-15 colon is 102%; in the test on HT29 colon it was 109%; in the test with SNB-75 CNS, 108%; with SNB-19 CNS, 100%; with U251 CNS, 108%; in the test on PC-3 prostate, 104%. Further, the growth in the test on SK-MEL-5 melanoma is 102%; in the test on UACC-62 melanoma, 97.2%; in the test with LOX IMVI melanoma it was 102%; in the test with SK-MEL-28 melanoma, 107%; with SK-MEL-2 melanoma, 103%; with EKVX NSCLC it was 102%. For the same compound, the growth in the test with SN12C renal is 104%; in the test on UO-31 renal, 86.3%; in the test on ACHN renal, 101%; in the test on CAKI-1 renal it was 94.1%; in the test on A498 renal, 88.4%; with CCRF-CEM leukemia it was 103%. The growth with MOLT-4 leukemia was 110%.
For `O=C(N/N=C(\CS(=O)(=O)c1ccccc1)c1cc2cc(Br)ccc2oc1=O)c1ccccc1`, the growth in the test with HCT-15 colon is 99.8%; in the test with HT29 colon it was 103%; in the test on SNB-75 CNS, 89.8%; with SNB-19 CNS, 103%; with U251 CNS it was 97.7%; in the test on PC-3 prostate, 95.5%. Moreover, the growth in the test with SK-MEL-5 melanoma was 103%; in the test on UACC-62 melanoma, 95.2%; in the test with LOX IMVI melanoma, 99.1%; with SK-MEL-28 melanoma, 99.3%; in the test with SK-MEL-2 melanoma, 105%; in the test on EKVX NSCLC, 94.2%. In addition, the growth with SN12C renal was 96.1%; in the test with UO-31 renal, 94.4%; in the test with TK-10 renal, 108%; with ACHN renal, 103%; with CAKI-1 renal, 90.6%; in the test with MOLT-4 leukemia, 140%.
On to `c1ccc2cc(-c3n(Cc4ccc5ccccc5n4)c4ccccc4[n+]3Cc3ccc4ccccc4n3)ccc2c1`, for which the growth was 18.8% in the test on HCT-15 colon; -31.7% (active) in the test on HT29 colon; -32.8% (active) in the test with SNB-75 CNS; 6.22% (active) in the test on SNB-19 CNS; -7.46% (active) with U251 CNS; 0.461% (active) in the test on PC-3 prostate. Besides, the growth with SK-MEL-5 melanoma is -96% (active); with UACC-62 melanoma, -60.6% (active); in the test on LOX IMVI melanoma, -85.8% (active); with SK-MEL-28 melanoma, -24.2% (active); in the test on SK-MEL-2 melanoma it was -42.9% (active); in the test with EKVX NSCLC, 4.21% (active). The growth in the test with SN12C renal was 0.451% (active); in the test on UO-31 renal it was -14.3% (active); in the test with ACHN renal it was 7.63% (active); in the test with CAKI-1 renal it was -47.6% (active); in the test on A498 renal, -22.3% (active); in the test on CCRF-CEM leukemia it was 8.55% (active). In addition, in the test on MOLT-4 leukemia, the growth was -32.8% (active).
As for `O=c1c2c(=NCCN3CCCC3)cc3c(=O)n(CCCN4CCOCC4)c(=O)c4c(-c5ccc(CN6CCCC6)cc5)cc(c(O)n1CCCN1CCOCC1)c2c4-3`, the growth is -30% (active) in the test on HCT-15 colon; -23.4% (active) in the test with HT29 colon; -83.5% (active) in the test on SNB-75 CNS; -9.24% (active) in the test with SNB-19 CNS; -19.4% (active) with U251 CNS; -47.2% (active) in the test on PC-3 prostate. The growth in the test on SK-MEL-5 melanoma is -44.6% (active); in the test with UACC-62 melanoma, -73.2% (active); in the test on LOX IMVI melanoma it was -78.2% (active); in the test with SK-MEL-28 melanoma it was -67.8% (active); with SK-MEL-2 melanoma, -40.8% (active); in the test on EKVX NSCLC, -37% (active). For the same compound, the growth with SN12C renal is -25.5% (active); in the test with UO-31 renal, -6.74% (active); with ACHN renal, -4.38% (active); in the test with CAKI-1 renal, 0.0079% (active); with A498 renal it was -85% (active); with CCRF-CEM leukemia it was -4.42% (active). The growth in the test with MOLT-4 leukemia was 0.115% (active).
Consider `COC(=O)c1c2c(c(C)[n+]([O-])c1C)C(=O)C=C(NCc1cccc(Cl)c1)C2=O`, for which the growth with HCT-15 colon was -66.9% (active); in the test on HT29 colon, 3.61% (active); with SNB-75 CNS, -95.4% (active); in the test on SNB-19 CNS, -53.4% (active); in the test with U251 CNS, -20.7% (active); in the test with PC-3 prostate it was -1.7% (active). Further, the growth with SK-MEL-5 melanoma is -97.1% (active); in the test on UACC-62 melanoma, -68% (active); with LOX IMVI melanoma, -57.5% (active); in the test on SK-MEL-28 melanoma, -1.27% (active); in the test on SK-MEL-2 melanoma it was -32.8% (active); with EKVX NSCLC it was -57.3% (active). In addition, the growth is -90.7% (active) with SN12C renal; -18.5% (active) in the test with UO-31 renal; 14.5% with TK-10 renal; -44.8% (active) with ACHN renal; -14.3% (active) in the test with CAKI-1 renal; -11.2% (active) with CCRF-CEM leukemia. In addition, the growth in the test on MOLT-4 leukemia was -34.8% (active).
Regarding `O=C(N/N=C(\CS(=O)(=O)c1ccccc1)c1cc2ccccc2oc1=O)c1ccccc1`, the growth is 107% in the test on HCT-15 colon; 108% with HT29 colon; 93.2% in the test with SNB-75 CNS; 99.8% in the test on SNB-19 CNS; 96.3% in the test with U251 CNS; 98.3% in the test on PC-3 prostate. Also, the growth was 105% in the test on SK-MEL-5 melanoma; 97.9% with UACC-62 melanoma; 96.6% with LOX IMVI melanoma; 107% in the test with SK-MEL-28 melanoma; 115% in the test with SK-MEL-2 melanoma; 101% in the test with EKVX NSCLC. The growth with SN12C renal is 101%; in the test on UO-31 renal it was 94%; with TK-10 renal, 119%; in the test with ACHN renal it was 101%; in the test on CAKI-1 renal, 96.4%; in the test with CCRF-CEM leukemia, 106%. In the test with MOLT-4 leukemia, the growth was 115%.
Turning to `CCCCC(O)Cn1ncc(C(=O)OCC)c1NC(=O)NCc1ccccc1C(F)(F)F` (stereo unspecified), the growth with HCT-15 colon was 98%; with HT29 colon it was 107%; in the test with SNB-75 CNS, 92.6%; in the test with SNB-19 CNS, 94.4%; with U251 CNS, 95.3%; in the test with PC-3 prostate, 86.6%. Further, the growth is 95.9% with SK-MEL-5 melanoma; 87.6% in the test on UACC-62 melanoma; 98.4% in the test with LOX IMVI melanoma; 111% in the test with SK-MEL-28 melanoma; 104% with SK-MEL-2 melanoma; 101% in the test on EKVX NSCLC. For the same compound, the growth in the test with SN12C renal was 99.7%; in the test on UO-31 renal, 82.6%; in the test on TK-10 renal, 96.3%; with ACHN renal, 97.4%; in the test with CAKI-1 renal, 84.2%; with CCRF-CEM leukemia, 104%. Besides, in the test on MOLT-4 leukemia, the growth is 93.9%.
As for `COc1cccc(C2C3=C(COC3=O)N(CCO)c3cc4c(cc32)CCC4)c1` (stereo unspecified), the growth in the test on HCT-15 colon was 2.3% (active); in the test with HT29 colon it was -28.2% (active); in the test with SNB-75 CNS, -19.2% (active); in the test on SNB-19 CNS, 11.3%; in the test on U251 CNS, 2.42% (active); with PC-3 prostate it was 23.5%. Further, the growth in the test with SK-MEL-5 melanoma was -16.2% (active); in the test with UACC-62 melanoma it was 8.14% (active); in the test on LOX IMVI melanoma, 14.8%; in the test with SK-MEL-28 melanoma, 46.8%; in the test on SK-MEL-2 melanoma, 36.8%; in the test on EKVX NSCLC, 27.9%. The growth in the test on SN12C renal is 19.5%; in the test on UO-31 renal, 42.3%; in the test with ACHN renal, 35.5%; in the test with CAKI-1 renal, 4.92% (active); in the test with A498 renal it was -19.8% (active); in the test with CCRF-CEM leukemia, 20.9%. In addition, the growth in the test with MOLT-4 leukemia was 24.3%.

These data come from PubChem BioAssay (NCI).
